Lamin A splicing: qHTS Assay for Modulators of Lamin A Splicing. Potency, µM (titrated, usually from 46.1 µM), without a hit: top-dose ratio change, negative = inhibition, most hits filed as inhibitors. AID 1487, 2009. 200,000 tested, 0.01% active. HeLa LMNA splicing GFP/RFP minigene ratio, 48 h; active means well fitted inhibition curve with a large enough effect in the signal ratio, with a control signal flat, not every such curve was filed as active; inconclusive means small, poorly fitted or top-dose-only effect, or effect the other way, or a change in a side signal; the % refers to the signal ratio; further: potency means the concentration at half of the fitted maximal effect
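S3 HeLa stable clones carrying a lamin A-EGFP splicing minigene plus DsRed2 were seeded at 600 cells/well in Opti-MEM with 2% FBS, pin-dosed and incubated 48 h at 37°C. Acumen cytometry (488 nm) gave the GFP/RFP total-intensity ratio.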
Luc counter: Counterscreen for Luciferase (Kinase-Glo TM) Inhibition. Potency, µM (top dose mostly 38.3 µM), for the others: top-dose activity change, negative = inhibition, usual class: inhibitors. Kinase-Glo luciferase, ATP luminescence, 8 min. 200,000 tested, 0.28% active. Luciferin 4-monooxygenase (Photuris pensylvanica), Q27757; active means well fitted inhibition curve with a large enough effect; inconclusive means small, poorly fitted or top-dose-only effect; further: potency means the concentration at half of the fitted maximal effect; nearly all actives have a fitted effect of over 60% in size
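Kinase-Glo luciferase light output from ATP and luciferin was measured with 10 uM ATP, within the enzyme's linear range. Buffer: 50 mM imidazole pH 7.2, 50 mM KCl, 7 mM MgCl2, 0.01% Tween 20, 0.05% BSA; luminescence read after 8 min at ambient temperature.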
ALDH1A1 inh: qHTS Assay for Inhibitors of Aldehyde Dehydrogenase 1 (ALDH1A1). Potency, µM (highest dose often 75.3 µM), for inactives: top-dose activity, negative = inhibition, hits mostly inhibitors. Purified ALDH1A1, NADH fluorescence, propionaldehyde substrate. Aldehyde dehydrogenase 1A1 (Homo sapiens), P00352. 220,000 tested, 7.3% active. AID 1030, 2008;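 further: potency means the concentration at half of the fitted maximal effect; plate controls were no enzyme wells and a reference inhibitor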
PNC inhibitor: High Content Assay for Compounds that inhibit the Assembly of the Perinucleolar Compartment | PC3M PTB-GFP, PNC prevalence imaging, 16 h; hits give low values | activity change (PNC), negative = inhibition, % at 10 µM | 140,000 tested, 3.1% active | AID 2417, 2010;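 active means readout at or below -70, meaning at least 70% loss of cells showing the perinucleolar compartment, a nuclear body marking cancer cells; inconclusive means readout between -30 and a set limit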;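 further: plate controls were DMSO wells for no effect and camptothecin positive control wells for full effect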
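PC3M cells stably expressing PTB-GFP, 750–1000 cells/well, treated 16 h at 37 °C with compound (23 nl of library stock), in duplicate. After paraformaldehyde fixation and Hoechst stain, imaged at 20x; PNC prevalence scored by image analysis.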
HPGD inh: qHTS Assay for Inhibitors of HPGD (15-Hydroxyprostaglandin Dehydrogenase) | 15-hydroxyprostaglandin dehydrogenase [NAD(+)] (Homo sapiens), P15428 | purified HPGD, NADH fluorescence kinetic, PGE2 substrate | Potency, µM, without a hit: top-dose activity change, negative = inhibition, usual class: inhibitors | 150,000 tested, 4.3% active | AID 894, 2007; further: potency means the concentration at half of the fitted maximal effect
Target sequence (P15428 whole entry, looked up): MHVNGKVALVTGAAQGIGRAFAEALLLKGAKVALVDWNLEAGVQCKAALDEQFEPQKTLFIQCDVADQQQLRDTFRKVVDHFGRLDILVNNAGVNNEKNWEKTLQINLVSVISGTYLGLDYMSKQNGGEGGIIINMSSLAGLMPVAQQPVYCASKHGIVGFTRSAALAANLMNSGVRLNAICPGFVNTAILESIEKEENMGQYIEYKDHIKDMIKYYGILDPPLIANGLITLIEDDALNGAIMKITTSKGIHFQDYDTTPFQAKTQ
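20 nM HPGD preincubated 15 min at room temperature with compound in 50 mM Tris-HCl pH 8, 0.01% Tween 20. Started with 1 mM NAD+ and 30 uM prostaglandin E2; NADH fluorescence (360/450 nm) read 5 times over 30-s intervals, last minus first.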
An asterisk follows results filed as active; ? = inconclusive; . = no result shown; [ ] = another dose, or the depositor's remark. Sampled rows, rich in hits. Any-hit rate of the full collection: about 10%. Unless noted, the call rests on the fitted dose curve; in most records, active means well fitted inhibition curve with a large enough effect (not every such curve was filed as active); inconclusive means small, poorly fitted or top-dose-only effect, or another doubt; inactive means no such curve, though single readings can be large or run the other way. Unless noted, on the % scale 0 is the no-effect control and ±100 the full control effect.

SMILES | Lamin A splicing | Luc counter | ALDH1A1 inh | PNC inhibitor | HPGD inh
CCCCN1C(=O)CN(C2CCCCCC2)C(=O)C1c1ccc(OCC)c(OC)c1 (stereo not drawn) | -1%[46 µM] | . | . | . | .
CCc1nc(SCC(=O)c2ccc(C)c(C)c2)n[nH]1 | 1% | 2% | ? | 18 | ?
COc1cc(C(=O)NC2CCN(Cc3nnnn3Cc3cccs3)CC2)cc(OC)c1OC | -5% | 2% | 8.9µM* | -16 | -7%
COc1cc(S(=O)(=O)N2CCCCCC2)ccc1Cl | 4% | -2% | -5% | -20 | -10%
O=S(=O)(NCCc1csc2nc(-c3ccccc3)nn12)c1cc(F)ccc1F | -3%[46 µM] | . | . | . | .
COCC(=O)N1CCC2(CC1)CCN(C(c1ccccc1)c1ccccc1)CC2 | . | -1% | 11% | . | -5%
Cc1ccc(-n2c(N)c(C(=O)NCc3ccco3)sc2=S)cc1 | -7% | -7% | ? | -13 | ?
O=C(O)c1cccc(-n2cccc2/C=C2\NC(=O)N(Cc3ccc(F)cc3)C2=O)c1 | -15%[46 µM] | -1% | -12% | . | .
O=C(NC(=S)Nc1ccccc1)c1ccc(-c2ccccc2)cc1 | -3% | 1% | ? | -7 | -15%
CC/C(=N\n1nnnc1Nc1ccccc1)c1ccccc1 | ? | 2% | -4% | -100* | -13%
C[C@@]1(C(NC(=O)c2cccs2)c2ccc(-c3ccccc3)cc2)C[C@H]1C1CCCCC1 (stereo partly drawn) | . | 1% | 6% | . | -10%
CCOc1ccccc1CNC(=O)c1cc2c(=O)n(Cc3cccnc3)ccc2nc1C | 6%[46 µM] | . | . | . | .
Cc1ccc(C2=Nc3ccccc3S[C@@H](c3cccc([N+](=O)[O-])c3)C2)cc1 | . | -7%[7.66 µM] | -12%[13.5 µM] | . | -29%
Cc1ccc(C)n1-c1ccc(-c2ccn[nH]2)cc1 | -1%[46 µM] | 2% | ? | . | .
Nn1c(SCc2cccc(C(F)(F)F)c2)nnc1-c1ccco1 | -4% | -4% | 22µM* | 9 | -18%
O=C(NCCN1CCc2ccccc2C1)C1CCN(S(=O)(=O)N2CCCCC2)CC1 | 10% | -1% | 18µM* | 5 | -8%
O=C(c1ccc(S(=O)(=O)c2ccccc2Cl)c([N+](=O)[O-])c1)N1CCN(Cc2ccccc2)CC1 | ? | -2% | 14µM* | ? | -12%
CCOc1cc(S(=O)(=O)N2CCCCC2)ccc1Cl | 9% | -3% | 22µM* | ? | -13%
COC(=O)C(NS(=O)(=O)c1ccc(NC(C)=O)cc1)C(C)C (stereo not drawn) | 1% | 1% | 2% | -4 | -8%
N#CC1=C(SCC(=O)Nc2cccc3cccnc23)NC(=O)C(C#N)C12CCCCC2 (stereo not drawn) | ? | 0% | 8.9µM* | 20 | -13%
O=C(NCc1cccnc1)c1ccc(-c2ccc(Cl)cc2)o1 | ? | -4% | ? | . | .
CC(=O)c1cc(NC(=O)c2cccc(C(F)(F)F)c2)c(=O)oc1C | . | -4% | 3.5µM* | . | .
CCN(CC)C(=O)CSc1nc2ccc(NC(=O)CSc3nccn3C)cc2s1 | ? | 5% | ? | ? | 32µM*
Cc1ccccc1C(=O)Nc1ccc(Br)c(C)n1 | 8% | -26% | ? | -107* | -20%
N#CC1=C(SCc2ccccc2Cl)NC(=O)C(C(N)=O)C1 (stereo not drawn) | -1% | -1% | 16µM* | -1 | -9%
SMILES | Lamin A splicing | Luc counter | ALDH1A1 inh | PNC inhibitor | HPGD inh
COc1ccccc1N1CCN(C(=O)c2c(C)oc3ncn(C)c(=O)c23)CC1 | -20%[46 µM] | . | . | . | .
COc1ccc(-c2noc(CCC(N)=O)n2)cc1OC | 1% | 5% | 12% | -113* | -3%
Cc1cc([N+](=O)[O-])ccc1NC(=S)NC(=O)Cc1ccccc1 | 23% | -6% | ? | 28 | 18µM*
O=C1/C(=C\c2ccc(-c3ccccc3[N+](=O)[O-])o2)C(c2ccccc2)=NN1c1ccccc1 | ? | -9% | -11% | -86* | ?
COc1ccc(C2NC(=O)CS2)cc1 (stereo not drawn) | 3% | 1% | -13% | -100* | -19%
O=C(Cc1ccccc1Cl)NC1(O)C(=O)c2ccccc2C1=O | 17%[46 µM] | . | 1.1µM* | . | .
Cc1ccc(NC(=O)CSc2nnc(CN3CCOCC3)n2C)cc1C | 4% | 18% | 32µM* | 31 | -18%
Cc1cc(=Nc2ccc3c(c2)c(N)cc(C)[n+]3C)nc(N)n1C | . | -2%[7.66 µM] | -4%[13.5 µM] | . | -10%
Cc1ccccc1NC(=O)CSc1nnc(Cc2ccccc2)o1 | 8% | 0% | -14% | -100* | -15%
O=C(CCN1CCCCC1)c1ccc2c(c1)OCCO2 | -19% | 0% | 0.1µM* | ? | -15%
O=C(c1cnn2c(C(F)(F)F)cc(-c3ccccc3)nc12)N1CCCCC1c1cccnc1 (stereo not drawn) | ? | 0% | ? | . | .
CCN(C(=O)CCc1nc(-c2ccc(OC)cc2)no1)c1cc(OC)ccc1OC | ? | -4% | -14% | 1 | 14µM*
O=C(OCC(=O)c1c[nH]c2ccccc12)c1ccc([N+](=O)[O-])s1 | . | 6% | 0.71µM* | . | .
O=C(CCc1nc2ccccc2[nH]1)N1CCc2ccccc2C1 | -4% | -2% | -3% | -91* | -18%
CCOCC(=O)Nc1ccc(C)c(Cl)c1 | 7% | -4% | 25µM* | 7 | 16µM*
O=C1C2C3C=CC(C3)C2C(=O)N1CCCCCCN1C(=O)C2C3C=CC(C3)C2C1=O (stereo not drawn) | . | 11µM* | 8% | . | .
CC1=CS(=O)(=O)CC1Sc1ncn[nH]1 (stereo not drawn) | -5% | 3% | -1% | -100* | -20%
COc1ccccc1N1C(=O)CC(Sc2n[nH]c(-c3cccc(C)c3)n2)C1=O (stereo not drawn) | 0% | 0% | 2µM* | 28 | ?
COc1ccc(NC(=O)C2CCN(C(=O)c3ccccc3)CC2)c(OC)c1 | 15% | 0% | 1.6µM* | 24 | -13%
CCOC(=O)c1ccccc1NC(=O)c1nn(-c2ccc(C)cc2)c(=O)n(C)c1=O | 8%[46 µM] | . | . | . | .

High-throughput results as filed in PubChem.
